A selection: hits, their analogues and other compounds. The true share with any hit is near 2.8%.
PP1 counter: counter-screen for PP5 inhibitors: inhibitors of human PP1-alpha; P62136; purified PP1alpha, OMFP fluorescence; inhibition, % at 6.7 µM; 0.9% of 320,000 active; AID 2235;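 active = inhibition above the mean inhibition of all tested compounds plus 3 SD, computed separately for each screening campaign, cut at about 15% in these data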
PP5 inh: PP5 (human) phosphatase inhibition; purified PP5c, OMFP substrate fluorescence; inhibition, % at 6.7 µM; AID 1987; 0.18% of 320,000 active; P53041;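 active = inhibition above the campaign's mean inhibition across all tested compounds plus 3 SD, cut at about 9.5% in these data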;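 note: 0% = DMSO only and 100% = 100 µM cantharidin control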
SKKanGAS inh: SKKanGAS growth inhibition | inhibition, % at 7.5 µM | S. pyogenes SKKanGAS, kanamycin growth, BacTiter-Glo, 6 h | 1.3% of 300,000 active;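 active = mean replicate score, as percent of positive control median, at least 50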;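 note: strain carries kanamycin resistance gene driven by streptokinase promoter and grows in 40 µg/ml kanamycin; loss of luminescence reflects streptokinase promoter inhibition or plain growth inhibition; 0% = median of DMSO wells and 100% = positive control at its reference dose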
IDE cell inh: cellular human IDE inhibition; AID 434962; HEK cells, FAbetaB cleavage, fluorescence polarization; inhibition, % at 5.59 µM; P14735; 0.41% of 320,000 active;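 active = percent inhibition above the average of all tested compounds plus 3 SD, set per screening campaign, cut at about 16% in these data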;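 note: IDE supplied by intact live HEK cells; FP after avidin binding of uncleaved biotin substrate so inhibition keeps polarization high; 0% = DMSO wells and 100% = 60 µM reference IDE inhibitor Ii1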
IDE cell activ: activators of human insulin-degrading enzyme in cells; AID 493087; HEK cells, FAbeta-B cleavage, fluorescence polarization; 0% vehicle, 100% cell-free pure enzyme wells; 0.073% of 340,000 active; P14735; activation, % at 5.96 µM;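 active = activation above the mean of all tested compounds plus 3 SD, set per screening campaign, cut at about 17% in these data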
Granule exo inh: blocks lytic granule exocytosis | inhibition, % at 10 µM | TALL-104 LAMP-1 surface exposure, flow cytometry; cells stimulated with thapsigargin and PMA | 0.66% of 360,000 active;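 active = inhibition above about 55%, limit read from the data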
* marks the source's active call; other numbers are inactive results; ? = inconclusive; nt = not tested or not shown; ! = a repeat was not active.

SMILES	PP1 counter	PP5 inh	SKKanGAS inh	IDE cell inh	IDE cell activ	Granule exo inh
N#C/C(=N\Nc1ccc(Cl)cc1)C(N)=S	-0.5	2.4	97.2*	11.0	4.9	-10.7
COc1ccc(CCNC(=O)c2c(C)nn(-c3ccccc3)c2Cl)cc1OC	-1.5	-0.7	-6.6	-1.1	-1.2	-5.0
O=C1NC(=Nc2cccnc2)S/C1=C\c1cccc(F)c1	-1.4	0.1	44.7	1.2	0.3	-0.1
NC(=O)C(C1=CCCCC1)c1ccccc1 (centres undefined)	nt	nt	nt	nt	3.7	19.8
CC(C)(C)NC(=O)C(=O)NNC(=O)c1cccc(F)c1	-0.6	1.3	-20.4	3.1	-2.0	-6.4
CC(=O)N/C(=C\c1ccccc1)C(=O)Nc1ccccc1C	0.8	1.1	2.9	1.2	3.9	-1.6
COc1ccc(C(=O)Nc2ccc(S(=O)(=O)N3CCOCC3)cc2)cc1[N+](=O)[O-]	-2.0	0.9	0.0	-3.6	3.1	-1.0
COc1cccc(C2=Nc3cccc4cccc(c34)N2)c1	16.7*	3.7	11.5	0.2	5.4	3.9
CN(Cc1ccccn1)C(=O)c1cc(COc2ccc(F)cc2Cl)on1	nt	nt	nt	nt	nt	17.8
O=C(NNC(=O)c1cc2cc(OC(F)(F)F)ccc2[nH]1)c1cccc(C(F)(F)F)c1	0.3	4.0	-6.9	-3.4	1.4	12.5
CCOc1ccc(S(=O)(=O)NCc2ccc(F)cc2)c2cccnc12	0.5	2.0	-3.2	1.7	2.8	-0.2
CC(C)[C@H](NC(=O)c1ccco1)C(=O)NC12CC3CC(CC(C3)C1)C2	5.3	-5.1	9.2	7.7	3.9	7.3
CN1/C(=C/C=C(C#N)C#N)C(C)(C)c2ccccc21	-3.3	-0.1	0.1	-4.5	-2.6	1.3
Cc1c(C(=O)OCc2ccc(F)cc2)sc2nc3n(c(=O)c12)CCC3	0.5	0.2	13.0	-1.3	1.1	-0.3
O=C(COc1ccc(Cl)cc1)Nc1nnc(-c2ccc3c(c2)CCCC3)o1	6.4	2.3	97.3*	0.4	2.9	1.0
O=C(Nc1nc2ccccc2[nH]1)c1cccc(Cl)c1	-1.7	2.5	64.3*	1.3	3.0	-4.4
Oc1ccc(Nc2nc(-c3ccc4ccccc4c3)cs2)cc1	-1.7	5.5	52.7*	6.0	-23.2	21.5
Cc1ccc(-c2ccc([C@H]3[C@H]4C=CC[C@@H](C)[C@@H]4C(=O)N3Cc3ccccc3)c(F)c2)cc1	1.4	0.8	40.2	0.1	5.6	-6.6
CCn1nc(C)cc1C(=O)Sc1cccc(Cl)c1	-4.1	-0.6	4.1	-0.6	-3.4	68.1*
O=C(NNC(=S)NC(=O)c1cccs1)c1ccc(O)cc1	nt	nt	nt	nt	1.9	-16.3
CCOC(=O)C1CCN(C2=C(NS(=O)(=O)c3ccc(Cl)cc3)C(=O)c3ccccc3C2=O)CC1	-0.2	4.9	51.9*	0.2	7.4	-3.2
COc1ccc(NC(=O)CSc2nc3[nH]ncc3c(=O)n2-c2ccccc2OC)cc1OC	-0.7	0.8	-5.1	20.8*	-19.3	-2.6
Oc1c(N=NC(=S)Nc2ccccc2F)c2ccccc2n1Cc1ccc(F)cc1	-0.1	-1.0	66.3*	-0.8	-1.7	3.3
Cc1cc(C)n2c(NC3CCCCC3)c(CC(C)C)nc2n1	nt	nt	nt	nt	nt	5.2
C/C(=N\NC(=O)CSc1nc(C)[nH]c1[N+](=O)[O-])c1ccc(F)cc1	-2.8	2.3	56.1*	2.8	4.7	-4.4
SMILES	PP1 counter	PP5 inh	SKKanGAS inh	IDE cell inh	IDE cell activ	Granule exo inh
CCCCCCSC1=C(C#N)C(c2ccccc2)CC(=O)N1 (centres undefined)	-3.6	0.6	-2.6	-6.1	7.4	-2.3
CC[C@@H]1CC=C[C@H]2[C@H]1C(=O)N(Cc1ccccc1)[C@H]2c1ccc(OC)c(Cl)c1	-2.5	-0.5	59.0*	1.1	1.5	-4.5
O=C(NCCCN1CCOCC1)C(=O)NCC1OCCN1S(=O)(=O)c1ccc(Cl)cc1 (centres undefined)	nt	nt	nt	nt	nt	-4.3
CC(=O)N1CCN(c2nc(CC(C)C)c3c(c2C#N)CCC3)CC1	-3.9	3.1	-1.3	-0.8	1.1	-0.2
O=C(CSc1nnc(-c2cccnc2)o1)Nc1ccccc1F	-4.8	-1.9	-7.6	3.6	2.4	-11.0
CC(=O)Nc1ccc2c(c1)C(=O)c1ccc(Cl)cc1-2	nt	nt	nt	nt	-1.3	0.4
CSc1nc(C)c(C(=O)C[n+]2ccc(C)cc2)cc1C#N	0.4	1.9	4.5	3.0	1.1	75.9*
CC(C)(C)S(=O)N1Cc2cc(C(=O)Nc3ccc(-c4ccccc4)cc3)nc(-c3cccc(-c4cc5ccccc5o4)c3)c2[C@@H]1CCO (some centres undefined)	nt	nt	nt	nt	nt	1.3
O=C1C[C@H](NC(=O)OCc2ccccc2)CO1	0.1	2.3	nt	8.7	-1.5	-1.9
Cc1c(NC(=O)Cc2ccccc2)cccc1C(=O)NN1C(=O)c2ccccc2C1=O	-2.9	-1.7	-2.2	0.5	2.7	5.8
O=C(NCc1ccc(Cl)cc1)c1csc(-c2cccnc2)n1	1.4	3.0	-5.4	-1.8	8.9	-2.6
ClC(CCN1CCN(Cc2ccccc2)CC1)c1ccccc1 (centres undefined)	-3.1	-1.5	-0.3	2.4	6.5	3.0
Cc1cccc(NC(=O)CN2C(=O)S/C(=C\c3cc(C)n(C)c3C)C2=O)c1	16.3*	-2.3	0.4	-1.0	1.3	-8.6
Cc1ccc(NC(=O)CN2C(=O)S/C(=C\c3ccc(-c4cccc(C(=O)O)c4C)o3)C2=O)cc1	-0.7	-0.7	53.4*	3.5	nt	nt
Cc1ccsc1C1C=C(c2cccc(Br)c2)Nc2ncnn21 (centres undefined)	-2.3	-2.3	?	25.3*	-34.0	-1.0
CCOC(=O)c1ccc(Oc2cn[nH]c2-c2ccc(O)cc2O)cc1	-2.1	3.1	46.5	-1.1	1.1	5.2
COC(=O)/C(=C\c1c[nH]c2ccccc12)NC(C)=O	15.8*	2.2	1.6	3.7	1.5	-1.2
O=C(c1ccc([N+](=O)[O-])o1)N1CCN(Cc2ccccc2)CC1	-1.9	-0.2	12.7	1.0	-0.4	0.6
NC(=O)c1ccc[n+](CC(=O)c2cccc([N+](=O)[O-])c2)c1	3.7	-0.4	1.9	2.0	1.6	-0.2
Nc1cccc2c(=O)c3ccccc3[nH]c12	16.2*	1.8	14.8	-1.6	0.6	-4.9
CCOc1cc(/C=N/NC(=O)c2c(-c3ccccc3)noc2C)ccc1O	0.7	1.8	-12.9	5.6	-0.8	-1.2
COc1ccc(CCNc2nc(-c3ccncc3)cs2)cc1OC	-1.2	-0.6	-5.6	4.5	0.4	0.1
Cn1cc(S(=O)(=O)Nc2ccc(F)c(Cl)c2)c(=O)n(C)c1=O	-0.6	-1.1	-5.7	2.3	2.3	0.7
CNc1ccc(Br)cc(C(=O)/C=C/c2cccc(Cl)c2Cl)c1=O	nt	nt	nt	nt	-4.9	98.2*
COc1cc(Br)c(/C=C/c2ccc3cccc(O)c3n2)cc1OC	4.5	1.3	85.1*	0.0	-0.8	-3.4
CC(C)Cc1nnc(NC(=O)CCC(=O)N2CCN(c3ccccc3)CC2)s1	-0.7	2.1	102.9*	-0.8	-1.1	-1.0
Fc1ccc2nc(Nc3nc4cc5c(cc4s3)OCCO5)sc2c1	-1.3	3.8	49.5*	10.1	0.6	8.4

Screening data from PubChem BioAssay.
